Test [1] addresses Aryl hydrocarbon receptor (Homo sapiens) (UniProt P35869). Briefly: qHTS assay to identify small molecule that activate the aryl hydrocarbon receptor (AhR) signaling pathway (AID 743085).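 For activation: HG2L7.5c1 human HepG2 liver cells with stably integrated DRE-driven firefly reporter; series mostly up to about 70 µM.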 Note: nearly all actives have a fitted effect of over 15% in size. Note: potency is the fitted concentration of half-maximal effect. The gist of the method:
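HepG2 cells stably carrying a 20-DRE firefly luciferase reporter (HG2L7.5c1) treated with compound for 24 hr at 37C. Luciferase read by ONE-Glo luminescence, with CellTiter-Fluor viability read first.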

Test [2] in a line: qHTS assay to identify small molecule that activate the aryl hydrocarbon receptor (AhR) signaling pathway - cell viability counter screen (AID 743086). Note: nearly all actives have a fitted effect of over 45% in size. Note: potency is the fitted concentration of half-maximal effect. The gist of the method: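 HepG2-AhR-luc (HG2L7.5c1) cells, 4000/well, treated 24 h at 37 C with compound; viability measured as CellTiter-Fluor fluorescence after 30 min in the same wells as the luciferase read.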
For orientation: Quantitative high-throughput screening tests each substance at several concentrations.

The target in test [3] is Peroxisome proliferator-activated receptor gamma (Homo sapiens) (UniProt P37231). Briefly: qHTS assay to identify small molecule agonists of the peroxisome proliferator-activated receptor gamma (PPARg) signaling pathway (AID 743094; active = well fitted activation curve with a large enough effect in the signal ratio in the repeat runs, not every such curve was filed as active; the % refers to the signal ratio). The method, boiled down:
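Fluorescence-based beta-lactamase readout in HEK293H PPARg UAS-bla cells after 17 h compound exposure (37C) and 1 h B/G FRET substrate incubation at room temperature.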

The nature of test [4]: qHTS assay to identify small molecule phospholipidosis (PLD) inducers (AID 1259344; active = well fitted curve in the direction sought with a large enough effect; an effect the other way counts as inactive or inconclusive). The method, boiled down: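 Image-based: LipidTOX Red pit count/intensity per well and per cell; HepG2, 24 h compound at 37 C, PFA fixation, Hoechst counterstain.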
Test [5] addresses Nuclear receptor subfamily 1 group I member 2 (Rattus norvegicus) (UniProt Q9R1A7). Briefly: Rat pregnane X receptor (rPXR) activation by small molecules, qHTS assay (AID 1346983). Note: nearly all actives have a fitted effect of over 20% in size. Note: potency is the fitted concentration of half-maximal effect. The following applies: rPXR luciferase reporter cells, One-Glo luminescence, 24 h; max activation: stronger effect = higher value. The gist of the method:
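Cell-based rPXR activation assay: rPXR cells, 2,000 per well, rested 5hr at 37 C, then exposed to compounds in DMSO for 24 hr at 37 C. Luciferase activity read by One-Glo luminescence after 30 min at room temperature.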

For test [6], the target named is Nuclear receptor subfamily 1 group I member 2 (Homo sapiens) (UniProt O75469). As to the kind of experiment: CYP3A4 induction through human pregnane X receptor (PXR) by small molecules, qHTS assay (AID 1346984). Note: nearly all actives have a fitted effect of over 40% in size. Note: potency is the fitted concentration of half-maximal effect. The method, boiled down:
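After 24 h at 37C with compound, DPX-2 cells (HepG2, co-transfected PXR response element and CYP3A4 promoter-luciferase) got 3uM final P450-Glo Luciferin-IPA for 3 h; One-Glo luminescence followed.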

Test [7] has the same target. Briefly: Human pregnane X receptor (PXR) activation by small molecules, qHTS assay (AID 1346985). Note: nearly all actives have a fitted effect of over 40% in size. Note: potency is the fitted concentration of half-maximal effect. The method, boiled down: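 DPX-2 cells (HepG2 co-transfected with a PXR response element and a CYP3A4-promoter luciferase construct) were seeded at 2,000 per well, rested 5 hr at 37C, then exposed to DMSO-dissolved compounds for 24 hr. Activation was read as luciferase luminescence.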

The nature of test [8]: qHTS assay to identify aromatase inhibitors - cell viability counter screen (AID 743084).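 Note: cells stimulated with testosterone during compound exposure; nearly all actives have a fitted effect of over 55% in size.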

This note sets out measurements from PubChem BioAssay (Tox21).

Inconclusive results are not listed. Values without a mark were called inactive. Calls of active or inactive are those of the source. Unless noted, calls come from the whole dose curve; as a rule, active = well fitted curve in the direction sought with a large enough effect in the repeat runs; inconclusive = weak or mixed curves; inactive = no such curve, though single readings can be large; an effect the other way counts as inactive or inconclusive.
% is set by controls: 0 for no effect and ±100 for the full control effect.

Sequence of Peroxisome proliferator-activated receptor gamma (Homo sapiens) (P37231 whole entry, looked up): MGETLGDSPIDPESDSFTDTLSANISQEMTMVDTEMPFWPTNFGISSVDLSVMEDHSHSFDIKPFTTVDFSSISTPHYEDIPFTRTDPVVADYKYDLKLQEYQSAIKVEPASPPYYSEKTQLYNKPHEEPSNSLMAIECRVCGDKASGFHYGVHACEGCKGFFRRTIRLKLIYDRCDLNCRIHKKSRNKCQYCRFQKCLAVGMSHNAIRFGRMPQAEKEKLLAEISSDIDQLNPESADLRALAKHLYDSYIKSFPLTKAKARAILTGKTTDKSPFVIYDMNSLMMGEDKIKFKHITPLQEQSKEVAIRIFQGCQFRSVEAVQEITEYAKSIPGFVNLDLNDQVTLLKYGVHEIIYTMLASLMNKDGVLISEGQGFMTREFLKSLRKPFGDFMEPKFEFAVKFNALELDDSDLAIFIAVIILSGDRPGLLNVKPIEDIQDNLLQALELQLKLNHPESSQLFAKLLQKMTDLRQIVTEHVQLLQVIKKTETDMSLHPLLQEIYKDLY
Sequence of Aryl hydrocarbon receptor (Homo sapiens) (P35869 whole entry, looked up): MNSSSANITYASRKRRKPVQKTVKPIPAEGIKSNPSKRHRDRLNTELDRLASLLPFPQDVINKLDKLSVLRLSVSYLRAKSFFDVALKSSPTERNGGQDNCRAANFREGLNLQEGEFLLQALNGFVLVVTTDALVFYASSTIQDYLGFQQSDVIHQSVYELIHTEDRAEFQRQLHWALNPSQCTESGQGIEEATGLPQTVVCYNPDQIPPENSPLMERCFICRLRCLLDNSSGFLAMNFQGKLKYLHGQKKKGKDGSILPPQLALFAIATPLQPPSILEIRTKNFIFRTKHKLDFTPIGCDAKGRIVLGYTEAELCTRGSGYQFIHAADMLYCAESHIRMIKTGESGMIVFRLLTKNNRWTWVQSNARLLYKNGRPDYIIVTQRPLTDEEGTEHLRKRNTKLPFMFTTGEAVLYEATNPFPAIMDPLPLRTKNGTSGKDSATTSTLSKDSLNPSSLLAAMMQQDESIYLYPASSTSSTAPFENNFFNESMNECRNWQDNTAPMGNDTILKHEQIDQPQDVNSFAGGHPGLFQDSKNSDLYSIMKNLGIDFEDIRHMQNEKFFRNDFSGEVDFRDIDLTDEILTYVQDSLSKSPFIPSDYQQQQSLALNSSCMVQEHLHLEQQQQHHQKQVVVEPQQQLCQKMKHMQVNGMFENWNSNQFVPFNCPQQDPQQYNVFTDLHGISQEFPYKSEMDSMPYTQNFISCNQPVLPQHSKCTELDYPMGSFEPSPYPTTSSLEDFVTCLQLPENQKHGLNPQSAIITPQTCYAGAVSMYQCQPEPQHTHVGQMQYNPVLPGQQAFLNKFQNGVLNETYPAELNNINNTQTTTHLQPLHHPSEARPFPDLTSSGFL
Sequence of Nuclear receptor subfamily 1 group I member 2 (Rattus norvegicus) (Q9R1A7 whole entry, looked up): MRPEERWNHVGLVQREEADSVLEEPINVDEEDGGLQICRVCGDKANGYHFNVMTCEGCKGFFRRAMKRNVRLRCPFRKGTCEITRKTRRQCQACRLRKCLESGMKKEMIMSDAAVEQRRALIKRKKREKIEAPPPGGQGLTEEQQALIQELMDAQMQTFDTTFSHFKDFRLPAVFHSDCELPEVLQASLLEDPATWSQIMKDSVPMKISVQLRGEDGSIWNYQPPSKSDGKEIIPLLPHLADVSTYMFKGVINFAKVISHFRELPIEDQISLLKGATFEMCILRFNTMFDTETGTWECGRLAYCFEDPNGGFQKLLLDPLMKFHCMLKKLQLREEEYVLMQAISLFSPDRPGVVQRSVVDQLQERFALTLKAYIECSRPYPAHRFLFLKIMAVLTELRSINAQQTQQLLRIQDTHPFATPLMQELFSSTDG

Regarding `CC(CCc1ccc(O)cc1)NCC(O)c1ccc(O)cc1` (configuration not stated), the Potency entry in test [1], in test [2], in test [3], in test [4], in test [6] and in test [7] was “inactive” in each case. Besides, in test [5], the max activation was -0.789%.

Consider `C[C@H]1[C@@H](OC(=O)CCC(=O)O)O[C@@H]2OC3(C)CC[C@H]4[C@H](C)CC[C@@H]1[C@@]24OO3`, for which the Potency result in test [1], in test [4], in test [6] and in test [7] was “inactive” in each case. Also, the max activation in test [5] was -13.4%.

In the case of `NC(=O)OC[C@@H]1[C@H](NC(=O)/C(=N\OCC(=O)O)c2csc(N)n2)C(=O)N1S(=O)(=O)O`, the Potency entry in test [2], in test [4], in test [6] and in test [7] was “inactive” in each case. Further, in test [5], the max activation was -2.39%.

For the molecule `CC(C)N=c1cc2n(-c3ccc(Cl)cc3)c3ccccc3nc-2cc1Nc1ccc(Cl)cc1`, the Potency entry in test [1], in test [2], in test [3], in test [4], in test [6] and in test [7] was “inactive” in each case. Besides, in test [5], the max activation is -3.58%.

`CC(=C\c1ccccc1)/C=C1/SC(=S)N(CC(=O)O)C1=O`: the Potency result in test [8], in test [1], in test [2], in test [4] and in test [6] was “inactive” each time. The max activation in test [5] was 4.01%.

For `CC(CN1c2ccccc2Sc2cccnc21)N(C)C` (configuration not stated), the Potency result in test [8], in test [1], in test [2], in test [3] and in test [4] was “inactive” each time. Besides, the max activation in test [5] is -2.44%. Moreover, the Potency in test [6] was 3.98 µM (active).

Take `CC1(C)[C@@H]2CC[C@@]1(C)[C@H](OC(=O)CSC#N)C2`: the Potency result in test [8], in test [1], in test [2], in test [3], in test [4] and in test [6] was “inactive” in each case. For the same molecule, the max activation in test [5] is 7.49%.

In the case of `CO[C@@H]1[C@@H](O[C@@H]2O[C@H](C)[C@@H](O[C@H]3C[C@@](C)(O)[C@@H](OC(=O)CC(C)C)[C@H](C)O3)[C@H](N(C)C)[C@H]2O)[C@@H](CC=O)C[C@@H](C)C(=O)/C=C/C2OC2C[C@@H](C)OC(=O)C[C@H]1OC(C)=O` (some centres not stated), the Potency result in test [1], in test [4], in test [6] and in test [7] was “inactive” each time. The max activation in test [5] is -11.7%.

`CNC(=O)[C@H](Cc1c[nH]c2ccccc12)NC(=O)[C@@H](CC(=O)NO)CC(C)C`: the Potency in test [2] is 0.596 µM (active). Also, the Potency result in test [4], in test [6] and in test [7] was “inactive” throughout. The max activation in test [5] was 15%.

For the molecule `C#C[C@]1(O)CC[C@H]2[C@@H]3CCC4=CC(=O)CC[C@@H]4[C@H]3C(=C)C[C@@]21CC`, the Potency result in test [8], in test [1], in test [2], in test [3], in test [4] and in test [6] was “inactive” each time. The Potency in test [5] was 7.94 µM (active).

In the case of `Cc1cc(C)c(NC(=O)C[C@H](CC(=O)O)c2cccc3ccccc23)c(C(=O)N2CCC3(CCCC3)CC2)c1`, the Potency entry in test [8], in test [1], in test [2], in test [3], in test [4] and in test [6] was “inactive” each time. Moreover, the max activation in test [5] is 1.3%.

With `O=C1/C(=C\c2cccs2)CCC/C1=C\c1cccs1`, the values for the Potency in test [1], in test [2] and in test [5] were 23.7 µM (active), 11.9 µM (active) and 7.08 µM (active), respectively. The Potency result in test [4] was “inactive”.

`CCC(=O)NCCC1CCc2ccc3c(c21)CCO3` (configuration not stated): the Potency result in test [8], in test [1], in test [2], in test [3] and in test [4] was “inactive” throughout. Besides, the max activation in test [5] was -2.75%. Further, the Potency in test [7] is 28.2 µM (active).

Take `CC(C)c1nc(N(C)S(C)(=O)=O)nc(-c2ccc(F)cc2)c1/C=C/C(O)CC(O)CC(=O)O` (configuration not stated): the Potency result in test [8], in test [1], in test [2], in test [3], in test [4] and in test [7] was “inactive” in each case. For the same molecule, the max activation in test [5] was 0.498%.

With `CNC(=O)c1c(I)c(C(=O)NCC(=O)Nc2c(I)c(C(=O)O)c(I)c(C(=O)NCCO)c2I)c(I)c(N(C)C(C)=O)c1I`, the Potency result in test [2], in test [4] and in test [6] was “inactive” throughout. Further, the max activation in test [5] is -3.62%.

`CC1CC(OC(=O)C(O)c2ccccc2)CC(C)(C)C1` (configuration not stated): the Potency entry in test [2], in test [3], in test [4] and in test [6] was “inactive” in each case. For the same molecule, the max activation in test [5] is -1.68%.

As to `CC[C@@H](C(=O)[C@@H](C)[C@@H](O)[C@H](C)[C@@H]1O[C@@H]([C@@H](CC)C(=O)O)CC[C@@H]1C)[C@H]1O[C@]2(C=C[C@@H](O)[C@]3(CC[C@@](C)([C@H]4CC[C@](O)(CC)[C@H](C)O4)O3)O2)[C@H](C)C[C@@H]1C`, the Potency entry in test [8], in test [1], in test [2], in test [4] and in test [7] was “inactive” in each case. Also, the max activation in test [5] is -12.1%.

As to `COC(=O)[C@H]1[C@H]2C[C@@H]3c4[nH]c5cc(OC)ccc5c4CCN3C[C@H]2C[C@@H](OC(=O)/C=C/c2cc(OC)c(OC)c(OC)c2)[C@@H]1OC`, the Potency result in test [8], in test [2], in test [3], in test [4] and in test [7] was “inactive” in each case. Moreover, the max activation in test [5] was -2.27%.
